The full list was thinned out, with hits kept by preference.
Dicer inh = human Dicer pre-microRNA cleavage inhibition; Q9UPY3; cat-ELCCA pre-miR-21 Dicer processing, chemiluminescence; hits give high values; z-score at 25 µM; 6% of 47,000 active; in the data active = z-score above about 3, passing the limit was not always enough;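 also: plate controls were vehicle for no effect and no enzyme for full effect; higher signal means more uncleaved substrate so more Dicer inhibition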
The depositor's hits bear a star.

SMILES | Dicer inh
CC(=O)Oc1ccc2c(c1)C(=O)c1cc(OC(C)=O)ccc1-2 | 6.2*
Clc1ccccc1/C=N/Nc1nc(-c2ccccc2)cs1 | 0.16
Cc1cc(=O)cc(C)n1NC(=O)c1cccnc1 | 0.03
c1ccc(-c2csc3ncnc(N4CCCC4)c23)cc1 | 1.8
Cn1c(SCc2cccc(-c3noc(-c4ccc(Cl)cc4)n3)c2)nnc1C(F)(F)F | -1.6
O=C(NNC(=O)Nc1ccc(OC(F)(F)F)cc1)Nc1ccc(OC(F)(F)F)cc1 | 0.17
COC(Cn1c(-c2ccccc2)n[nH]c1=S)OC | -1.6
CCOc1ccc(N=c2ssc(SC)c2-c2ccccc2)cc1 | -0.88
COc1ccc(/C=N/NC(=O)c2nn(-c3ccc(C(C)(C)C)cc3)c(=O)c(C#N)c2C)cc1 | 0.53
CN(NC(=O)c1ccccc1Cl)c1cccc(F)c1C#N | -0.07
CCCc1c(O)nc(SCCC(=O)O)[nH]c1=O | 1.8
COc1ccc2c(c1)Cc1sc(NC(=O)c3ccc(OC)c(OC)c3)nc1-2 | -2.9
CC(=O)Nc1ccc(NC(=O)CSCC(=O)O)cc1 | -1.1
COc1ccc(C(Nc2ccccn2)c2ccc3ccc(C)nc3c2O)cc1OC (stereo not given) | 0.29
O=C(NC(=O)c1ccc(Oc2ccc(Cl)cc2)c([N+](=O)[O-])c1)Nc1ccccc1C(F)(F)F | 0.23
COc1ccc2nc(C)cc(Cl)c2c1 | 2.7
O=C(CSc1nc2ccccc2nc1N1CCOCC1)NCc1ccco1 | 3.4*
O=C(Nc1cccc2cccnc12)C(Cl)(Cl)Cl | -0.2
CC(C)(C)NC(=S)N/N=C/c1ccc(O)cc1O | 2.2
CCCc1c(C)c(C#N)c2nc3ccccc3n2c1NCCCn1ccnc1 | -1.9
CCOC(=O)C(=O)N1c2ccccc2Sc2ccccc21 | 9.8
CC(=O)Nc1ccc(NC(=O)CC(C)(C)CC(=O)O)cc1 | -0.79
CCc1oc(C(=O)O)cc1CN(CC)CC | 1.6
COc1ccc(NC(=O)c2ccc([N+](=O)[O-])o2)cc1Cl | 3.2*
Nc1cc(=O)[nH]c2nnc(SCc3ccccc3Cl)n12 | 2.5
SMILES | Dicer inh
Oc1ccccc1/C=C/c1nc(-c2ccccc2O)n(-c2ccccc2)n1 | 11*
Cn1nc(CC(=O)Nc2nnc(SCC(=O)c3ccccc3)s2)c2ccccc2c1=O | -0.02
O=C(Nc1ccc(N2CCOCC2)cc1)c1ccc(Oc2cc(Cl)cc(Cl)c2)o1 | 0.52
Cc1cc2n(n1)C(c1ccc(O)c(O)c1)Nc1c(C)cccc1-2 (stereo not given) | -0.93
CCC(C)S(=O)(=O)c1scc(-c2ccc(Cl)cc2)c1C#N (stereo not given) | -2
Cc1ccc(Oc2c(C)nc(N)[nH]c2=O)cc1 | 0.66
CCCCC(=O)N(c1ccc2oc(=O)sc2c1)S(=O)(=O)c1ccc(OC)c(OC)c1 | 3.9*
Oc1ccc(Cl)cc1-c1csnn1 | 0.76
COC(=O)CSc1nccc(-c2ccc3c(c2)CCC(C)(C)O3)n1 | 0.48
Cc1cccc(C2Nc3cccc4cccc(c34)N2)c1 | 3.6*
COc1ccc(C2C(C#N)=C(N)Oc3c2ccc2ccccc32)cc1OC (stereo not given) | -0.11
Cc1nc(SCC(=O)Nc2cccc3nsnc23)oc1C | -7.9
CC1CC(=O)C2=C(C1)Nc1ncnn1C2c1ccccc1 (stereo not given) | 4.6*
O=C(CC1(O)C(=O)Nc2ccc(Cl)cc21)c1ccccc1 (stereo not given) | 3
CCCCNCC(=O)c1c(N)n(C)c(=O)n(C)c1=O | 2.4
CCn1nc(C)c(Br)c1C(=O)O | 0.12
Cc1nn(-c2ccccc2)c2nc(-c3ccco3)cc(C(F)(F)F)c12 | 0.61
O=c1c2cc(-c3ccccc3)sc2n(Cc2ccccc2)c(=O)n1-c1ccccc1 | 1.7
O=C(O)c1ccc(N2C(=O)CC(N3CCN(C/C=C/c4ccccc4)CC3)C2=O)cc1 (stereo not given) | -0.43
CCOC(=O)c1c(NC(=O)COc2ccccc2)sc2c1CC(C)(C)OC2 | 1
Cc1ccc(C(=O)Nc2cc(C#N)c3sc4ccccc4n3c2=O)cc1 | 4.8*
Cc1nc(-c2ccc(S(=O)(=O)N3CCCN(C(=O)OC(C)(C)C)CC3)s2)cs1 | -1.2
CCOC(=O)Nc1cc(C(=O)OC)ccc1C(=O)OC | 2.1
COCCOC(=O)C1=C(C)NC2=C(C(=O)CCC2)C1c1coc2ccccc2c1=O (stereo not given) | 4.8
Cn1nccc1NC(=O)c1nccnc1C(=O)O | -0.01
C=CCOc1ccc(C2c3c(oc4ccccc4c3=O)C(=O)N2c2nnc(C)s2)cc1 (stereo not given) | 0.05
O=S(=O)(c1ccc(F)cc1)N1CCC(N2CCCC2)CC1 | 2.3
O=C(Nc1c[nH]c(=O)[nH]c1=O)c1cccc(Br)c1 | 0.09
C/C(=N\NC(=S)Nc1ccc(C(C)C)cc1)c1ccco1 | 3*
COc1ccc(-c2cc(OC(=O)c3cccc(Br)c3)c3c(C)oc(C)c3c(=O)c2)cc1 | 2.7

High-throughput results (PubChem)
